TGFb inhibitor = qHTS for Inhibitors of TGF-b; HepG2 CAGA-GFP TGF-b/SMAD3 reporter, GFP fluorescence, 18 h; TGF-beta stimulated, 500 pg/mL final; Potency, µM (titrated, usually from 46.1 µM), for the others: top-dose activity, negative = inhibition, most hits filed as inhibitors; actives 1.2% (n = 410,000); further: on the % scale 0 is the no-effect control and ±100 the full control effect; nearly all actives have a fitted effect of over 65% in size
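Using HEPG2 CAGA-GFP reporter cells at 1000 cells/well, we pinned test compounds, stimulated with recombinant TGF-beta (500 pg/mL final) and measured total well GFP after 18 h.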
TDP1 cell noCPT = qHTS for Inhibitors of human tyrosyl-DNA phosphodiesterase 1 (TDP1): qHTS in cells in absence of CPT. Potency, µM (titrated, usually from 46.2 µM), without a hit: top-dose activity change, negative = growth inhibition, most hits filed as inhibitors. actives 15% (n = 420,000). AID 686978, 2013. DT40 Tdp1-/- hTDP1 cells, no CPT, ATP luminescence, 48 h; further: on the % scale 0 is the no-effect control and ±100 the full control effect; nearly all actives have a fitted effect of over 55% in size
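Growth of hTDP1-complemented DT40 Tdp1-knockout cells is measured by ATP luminescence after at least 48 hr compound exposure at 37 °C, with DMSO substituting for the 20 nM CPT used in the parallel screen.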
HT1080NT lethal = qHTS for induction of synthetic lethality in tumor cells producing 2HG: qHTS for the HT-1080-NT fibrosarcoma cell line; HT-1080-NT fibrosarcoma viability, CellTiter-Glo ATP luminescence, 48 h; Potency, µM (top dose mostly 46.1 µM), for the others: at the top dose activity, negative = less viability, hits mostly cytotoxic; actives 1.6% (n = 360,000); AID 686970, 2013;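 further: NT is the 2HG producing partner of a matched IDH1 knockdown line; 0% = DMSO-treated cells and -100% = media-only wells without cells; nearly all actives have a fitted effect of over 55% in size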
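Read-out is CellTiter-Glo luminescence after 10 minutes at room temperature, following 48 hours' compound treatment of HT-1080-NT cells (750 cells/well, RPMI, 5% FBS, 37 degrees C).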
HepG2 tox = qHTS for Inhibitors of TGF-b: Cytotox Counterscreen; Potency, µM (titrated, usually from 46.1 µM), inactives show top-dose activity change, negative = cytotoxicity, most hits filed as cytotoxic; actives 0.76% (n = 410,000); HepG2 CAGA-GFP viability, ATP luminescence, 18 h
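HepG2 CAGA-GFP cells (1000/well, DMEM with 1% FBS) received compound, then TGF-beta at 500 pg/mL final, and were incubated 18 hours at 37 degrees C. Viability was read by CellTiter-Glo luminescence. Media-only wells were set as complete cell-killing and DMSO as no toxicity.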
HT1080 IDH1KD tx = qHTS for induction of synthetic lethality in tumor cells producing 2HG: qHTS for the HT-1080-IDH1KD cell line | HT-1080 IDH1 knockdown viability, ATP luminescence, 48 h | Potency, µM (top dose mostly 46.1 µM), for the others: at the highest dose activity, negative = toxicity, actives largely listed as cytotoxic | actives 2% (n = 360,000) | AID 686971, 2013;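 further: 0% = DMSO wells and -100% = cell-free medium wells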
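CellTiter-Glo luminescence after 48 h compound exposure at 37 degrees C of IDH1-knockdown HT-1080 cells in 5% FBS RPMI. %Activity scaled between DMSO wells and cell-free media wells, with curves fitted and assigned curve classes.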
TDP1 cell CPT = qHTS for Inhibitors of human tyrosyl-DNA phosphodiesterase 1 (TDP1): qHTS in cells in presence of CPT; actives 12% (n = 420,000); chicken DT40 Tdp1-/-;hTDP1 cells + 20 nM CPT, ATP luminescence, 48 h; Potency, µM (series often up to 46.2 µM), inactives show top-dose activity change, negative = growth inhibition, most hits filed as inhibitors; AID 686979, 2013; further: on the % scale 0 is the no-effect control and ±100 the full control effect; nearly all actives have a fitted effect of over 55% in size
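Cell growth measured by CellTiter-Glo luminescence after a minimum 48 h, 37 C compound exposure with 20 nM CPT in Tdp1-knockout DT40 cells stably expressing hTDP1, seeded 400/well; qHTS titration format.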
Numbers without * were called inactive; u = inconclusive; x = not tested or not shown; [ ] = another dose, or the depositor's remark. Hits are enriched below; roughly 17% of the tested compounds scored in any of these assays. The call rests on the fitted dose curve; in most records, active means well fitted curve in the direction sought with a large enough effect; inconclusive means small, poorly fitted or top-dose-only effect, or another doubt; inactive means no such curve, though single readings can be large; an effect the other way counts as inactive or inconclusive. Potency means the concentration at half of the fitted maximal effect.

SMILES	TGFb inhibitor	TDP1 cell noCPT	HT1080NT lethal	HepG2 tox	HT1080 IDH1KD tx	TDP1 cell CPT
Cc1ccc2[nH]c(=O)c(CN(Cc3cccs3)C(=S)NCC3CCCO3)cc2c1 (stereo not drawn)	5.7%	13µM*	1.1%	-5.0%	-7.1%	u
COc1ccc(CN2C(=O)CN(S(C)(=O)=O)CC2(C)C(=O)NCc2ccccc2)cc1OC (stereo not drawn)	x	18.6%	13.2%	x	7.3%	27.4%
Cc1nn2c(-c3cccc(NC(=O)c4ccco4)c3)nnc2c2ccccc12	u	20.6µM*	-0.3%	-37.5%	-1.8%	20.6µM*
C=CCN1C(=O)/C(=C\c2ccc(Cl)cc2)N=C1SCC(=O)NC1CCCCC1	-6.3%	-16.2%	9.1%	0.9%	12.6%	-4.7%
C/C=C/c1ccc2oc(-c3ccc(O)cc3)c(C)c2c1	x	-7.6%[9.04 µM]	x	x	x	1.9%[9.04 µM]
CCOc1ccc(NC(C)C(=O)N/N=C/c2cccs2)cc1 (stereo not drawn)	-4.4%	-10.2%	2.3%	-4.2%	1.4%	-1.9%
C=CCC[C@@H](CCCCC)OC(=O)/C=C/[C@@H](O)[C@H](O)C[C@@H](O)CC=C	x	u	-22.9%	x	-23.2%	u
O=C(Nc1ccc2ccccc2c1)N1CCCN(CCOc2ccccc2)CC1	-27.7%	4.11µM*	-8.3%	-4.2%	5.5%	4.61µM*
CC(Oc1cccc(Cl)c1)C(=O)Nc1ccncc1 (stereo not drawn)	-12.1%	u	10.0%	-20.7%	-5.4%	u
O=S(=O)(c1ccc(N2CCCC2)cc1)C(F)(F)F	u	11.6µM*	u	-17.6%	-22.1%	u
Cc1ccc(NC(=O)CSc2n[nH]c(-c3ccccn3)n2)cc1	2.3%	-79.4%	-14.7%	-22.3%	u	5.8µM*
N#CCN(CC#N)C(=O)C1c2ccccc2Oc2ccccc21	7.1%	u	12.7%	5.6%	-6.2%	u
COc1ccc(S(=O)(=O)Nc2ccccc2C(=O)NCc2ccco2)cc1	-1.2%	u	22.0%	10.5%	22.8%	20.6µM*
OCCN1CCN(c2ncnc3sc(-c4ccccc4)cc23)CC1	-3.6%	14.6µM*	18.4µM*	-4.0%	u	u
CC(C)C(=O)NC(=S)Nc1ccccc1N1CCN(C(=O)c2ccc(Cl)cc2)CC1	-24.5%	16.4µM*	0.0%	-46.6%	3.6%	u
Oc1ccc2ccccc2c1/C=N/Nc1ccccc1	-1.8%	1.8%	-18.1%	-2.1%	-16.8%	5.5%
CN(Cc1cnc2ccccn12)C1CCN(c2cccc(NC(=O)c3cccnc3)c2)CC1	x	u	x	x	x	5.1%[9.04 µM]
Cc1noc(C)c1COC(=O)c1ccc(S(=O)(=O)NCc2ccco2)cc1	u	u	-5.0%	-35.7%	-9.5%	16.4µM*
CC(=NNC(=S)N1CCCCCC1)c1cccc2cccnc12	2.24µM*	0.0206µM*	-8.4%	14.2%	u	0.0164µM*
CCOC(=O)c1sc(NC(=O)C2CC2)cc1C	-0.4%	u	14.6%	-7.3%	4.2%	u
Cc1cc(C)nc(SCC(=O)Nc2ncc(Cc3cccc(Cl)c3)s2)n1	u	18.4µM*	-9.1%	-44.3%	u	u
CC1(c2nnnn2-c2ccc3c(c2)OCCO3)CCC(=O)N1C1CCN(Cc2ccccc2)CC1 (stereo not drawn)	x	-29.9%	11.8%	x	5.6%	0.4%
COc1ccc(Cl)cc1-n1c(N)c(C(N)=O)sc1=S	-15.3%	20.6µM*	5.2%	-1.3%	-1.9%	16.4µM*
Cc1cc(=O)n(Cc2ccccc2)c2c1c(C)nn2C	-5.1%	u	x	-25.7%	x	u
Cc1cc(C)c2c(N)c(C(=O)c3ccccc3)sc2n1	u	u	16.5%	-37.4%	23.1%	-27.6%
SMILES	TGFb inhibitor	TDP1 cell noCPT	HT1080NT lethal	HepG2 tox	HT1080 IDH1KD tx	TDP1 cell CPT
Cc1ccc(NC(=O)c2ccc(F)cc2)cc1S(=O)(=O)N1CCCCCC1	u	-28.8%	-16.3%	-25.1%	-12.9%	u
CC1(C(=O)Nc2cnc3ccccc3c2)CCN1Cc1cc2ccccc2o1 (stereo not drawn)	-8.8%	14.6µM*	-18.9%	-28.7%	u	13µM*
Cc1cccc2c1N(CCCOc1ccccc1)C(=O)C2=O	u	16.4µM*	1.5%	-23.5%	0.3%	9.2µM*
CN(C(=O)c1ccc(NC(=O)Cc2ccc(NC(=O)C3CCN(C(=O)C4CCCCC4)CC3)cc2)cc1)C1CCCC1	-5.7%	20.6µM*	-4.7%	-0.4%	u	u
O=C(CSc1nccn1Cc1ccc(Cl)cc1)NC1CCCC1	-23.9%	-1.9%	x	-25.6%	x	-22.1%
C=CCS/C(=N\n1cnc2ccccc2c1=O)N1CCCCC1	u	18.4µM*	4.2%	-1.0%	-3.2%	25.9µM*
COC(=O)CSc1nnc2n(C3CCCCC3)c(=O)c3c4c(sc3n12)CCCC4	-21.2%	u	-7.2%	-14.6%	3.0%	29.1µM*
O=C(NC(Cc1ccccc1)C(=O)NC(Cc1ccccc1)C(=O)O)c1ccccc1 (stereo not drawn)	-5.4%	0.4%	16.3%	2.4%	14.6%	4.6%

Assay outcomes deposited in PubChem by National Center for Advancing Translational Sciences (NCATS).
